# Data as given in the supplement of paper PMC8728848.
# The entries come from a sample that favours the strongest signals as a whole.
# Legend:
# Test in all cases: glycan array binding signal (z-score within array); higher = stronger binding
# [1] = test system: Fuc(a1-2)Gal(b1-4)[Fuc(a1-3)]GlcNAc(b1-2)Man(a1-3)[Fuc(a1-2)Gal(b1-4)[Fuc(a1-3)]GlcNAc(b1-2)Man(a1-6)]Man(b1-4)GlcNAc(b1-4)GlcNAc; details: glycan notation: IUPAC condensed, linker removed
# How it was run: (§1)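 The binding signal is a Z-score computed within each array and averaged over linkers. Arrays of the same protein sequence at different concentrations or buffers were also averaged together. Data originate from 3228 arrays in the Consortium for Functional Glycomics database, kept only where the protein sequence was available.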
# [2] = test system: Fuc(a1-2)Gal(b1-4)[Fuc(a1-3)]GlcNAc(b1-2)[Fuc(a1-2)Gal(b1-4)[Fuc(a1-3)]GlcNAc(b1-4)]Man(a1-3)[Fuc(a1-2)Gal(b1-4)[Fuc(a1-3)]GlcNAc(b1-2)Man(a1-6)]Man(b1-4)GlcNAc(b1-4)GlcNAc; details: glycan notation: IUPAC condensed, linker removed
# How it was run: as §1
# [3] = test system: Fuc(a1-2)Gal(b1-4)[Fuc(a1-3)]GlcNAc(b1-3)GalNAc; details: glycan notation: IUPAC condensed, linker removed
# How it was run: as §1
# [4] = test system: Fuc(a1-2)[Gal(a1-3)]Gal(b1-4)Glc; details: glycan notation: IUPAC condensed, linker removed
# How it was run: as §1
# [5] = test system: Fuc(a1-2)Gal(b1-4)[Fuc(a1-3)]GlcNAc(b1-3)Gal(b1-4)[Fuc(a1-3)]GlcNAc(b1-3)Gal(b1-4)[Fuc(a1-3)]GlcNAc; details: glycan notation: IUPAC condensed, linker removed
# How it was run: as §1
# [6] = test system: Fuc(a1-2)Gal(b1-4)[Fuc(a1-3)]GlcNAc(b1-3)Gal(b1-4)[Fuc(a1-3)]GlcNAc; details: glycan notation: IUPAC condensed, linker removed
# How it was run: as §1
# [7] = test system: Fuc(a1-2)[Gal(a1-3)]Gal(b1-4)GlcNAc(b1-3)GalNAc; details: glycan notation: IUPAC condensed, linker removed
# How it was run: as §1
# Fuc(a1-2)Gal = details: glycan notation: IUPAC condensed, linker removed
# How it was run: as §1
# [8] = test system: Fuc(a1-2)Gal3S(b1-4)GlcNAc; details: glycan notation: IUPAC condensed, linker removed
# How it was run: as §1
# [9] = test system: Fuc(a1-2)Gal6S(b1-3)GlcNAc; details: glycan notation: IUPAC condensed, linker removed
# How it was run: as §1
# [10] = test system: Fuc(a1-2)Gal6S(b1-4)Glc6S; details: glycan notation: IUPAC condensed, linker removed
# How it was run: as §1
# [11] = test system: Fuc(a1-2)[Gal(a1-3)]Gal(b1-4)GlcNAc(b1-3)[Fuc(a1-2)[Gal(a1-3)]Gal(b1-4)GlcNAc(b1-6)]GalNAc; details: glycan notation: IUPAC condensed, linker removed
# How it was run: as §1
# [12] = test system: Fuc(a1-2)[Gal(a1-4)]Gal(b1-4)GlcNAc; details: glycan notation: IUPAC condensed, linker removed; mutation: R125K
# How it was run: as §1
# [13] = test system: Fuc(a1-2)Gal6S(b1-4)GlcNAc; details: glycan notation: IUPAC condensed, linker removed
# How it was run: as §1
# Fuc(a1-2)[Gal(a1-3)]Gal = details: glycan notation: IUPAC condensed, linker removed
# How it was run: as §1
# Fuc(a1-2)Gal6S(b1-4)Glc = details: glycan notation: IUPAC condensed, linker removed
# How it was run: as §1
# [14] = test system: Fuc(a1-2)[Gal(a1-3)]Gal(b1-3)GlcNAc(b1-2)Man(a1-3)[Fuc(a1-2)[Gal(a1-3)]Gal(b1-3)GlcNAc(b1-2)Man(a1-6)]Man(b1-4)GlcNAc(b1-4)GlcNAc; details: glycan notation: IUPAC condensed, linker removed
# How it was run: as §1
# [15] = test system: Fuc(a1-2)[Gal(a1-3)]Gal(b1-4)GlcNAc(b1-2)Man(a1-3)[Fuc(a1-2)[Gal(a1-3)]Gal(b1-4)GlcNAc(b1-2)Man(a1-6)]Man(b1-4)GlcNAc(b1-4)[Fuc(a1-6)]GlcNAc; details: glycan notation: IUPAC condensed, linker removed
# How it was run: as §1
# Chain of PILRa (Mus musculus), Q2YSF3 (Q2YSF3 entry or part of it): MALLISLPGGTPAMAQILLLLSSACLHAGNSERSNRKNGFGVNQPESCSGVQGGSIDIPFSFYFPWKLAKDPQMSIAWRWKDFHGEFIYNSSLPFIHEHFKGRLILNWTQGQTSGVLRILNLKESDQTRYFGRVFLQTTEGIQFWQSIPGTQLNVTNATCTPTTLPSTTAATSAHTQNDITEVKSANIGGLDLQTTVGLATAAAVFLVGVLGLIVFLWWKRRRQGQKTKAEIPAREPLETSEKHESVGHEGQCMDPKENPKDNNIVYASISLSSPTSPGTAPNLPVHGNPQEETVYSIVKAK
# Chain of PILRb (Mus musculus), Q2YSF2 (Q2YSF2 entry or part of it): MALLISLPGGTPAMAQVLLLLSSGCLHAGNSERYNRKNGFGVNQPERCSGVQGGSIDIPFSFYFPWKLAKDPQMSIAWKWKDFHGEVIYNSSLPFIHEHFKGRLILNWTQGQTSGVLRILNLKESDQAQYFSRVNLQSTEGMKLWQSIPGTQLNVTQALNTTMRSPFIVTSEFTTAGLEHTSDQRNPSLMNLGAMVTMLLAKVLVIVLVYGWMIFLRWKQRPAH
# Chain of Avaren (Actinomycete K97) (chain, as listed by the source): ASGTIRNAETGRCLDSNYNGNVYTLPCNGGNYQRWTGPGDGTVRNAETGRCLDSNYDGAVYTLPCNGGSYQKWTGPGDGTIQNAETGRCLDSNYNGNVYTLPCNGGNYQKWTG
# Chain of SRLC (Mus musculus), Q8VIF6 (Q8VIF6 other isoform, or with tags, fused parts or gaps): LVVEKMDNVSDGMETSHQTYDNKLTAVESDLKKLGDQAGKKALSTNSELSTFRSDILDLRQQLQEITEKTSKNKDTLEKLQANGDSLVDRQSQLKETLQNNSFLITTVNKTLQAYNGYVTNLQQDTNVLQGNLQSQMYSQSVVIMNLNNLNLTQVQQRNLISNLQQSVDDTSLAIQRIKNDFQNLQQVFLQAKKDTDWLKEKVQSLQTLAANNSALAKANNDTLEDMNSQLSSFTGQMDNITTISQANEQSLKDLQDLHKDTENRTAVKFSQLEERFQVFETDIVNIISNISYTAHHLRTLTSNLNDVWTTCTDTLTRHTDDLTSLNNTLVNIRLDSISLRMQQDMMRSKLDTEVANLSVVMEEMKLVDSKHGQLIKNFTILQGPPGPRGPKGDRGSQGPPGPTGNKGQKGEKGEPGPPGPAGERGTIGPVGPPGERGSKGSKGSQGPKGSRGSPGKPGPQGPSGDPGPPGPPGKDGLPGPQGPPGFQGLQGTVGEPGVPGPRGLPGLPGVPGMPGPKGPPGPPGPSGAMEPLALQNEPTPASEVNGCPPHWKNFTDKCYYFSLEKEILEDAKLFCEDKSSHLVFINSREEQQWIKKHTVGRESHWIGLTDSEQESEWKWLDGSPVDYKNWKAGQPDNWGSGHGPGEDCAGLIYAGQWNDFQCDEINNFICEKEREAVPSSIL
# Chain of 6RG (Lolium perenne) (chain, as listed by the source): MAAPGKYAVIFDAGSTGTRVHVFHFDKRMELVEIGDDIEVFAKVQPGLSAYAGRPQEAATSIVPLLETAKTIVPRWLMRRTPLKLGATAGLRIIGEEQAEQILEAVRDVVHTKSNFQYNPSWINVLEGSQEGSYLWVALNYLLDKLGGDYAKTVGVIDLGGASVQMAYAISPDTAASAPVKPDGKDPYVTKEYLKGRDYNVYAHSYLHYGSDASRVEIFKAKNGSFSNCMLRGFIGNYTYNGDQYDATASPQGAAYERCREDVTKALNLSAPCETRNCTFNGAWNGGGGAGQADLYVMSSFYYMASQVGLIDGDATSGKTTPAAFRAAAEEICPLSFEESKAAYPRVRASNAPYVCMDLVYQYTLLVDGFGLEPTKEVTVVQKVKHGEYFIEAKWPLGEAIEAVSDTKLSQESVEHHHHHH
# Chain of Regenerating Gene IV (Homo sapiens), Q9BYZ8 (Q9BYZ8 whole entry, looked up): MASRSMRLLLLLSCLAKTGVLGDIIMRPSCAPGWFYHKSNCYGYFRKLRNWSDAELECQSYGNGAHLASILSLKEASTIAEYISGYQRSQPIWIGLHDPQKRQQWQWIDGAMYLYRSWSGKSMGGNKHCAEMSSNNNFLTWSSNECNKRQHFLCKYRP
# Chain of 6RG (Lolium perenne), B9U140 (B9U140 entry or part of it): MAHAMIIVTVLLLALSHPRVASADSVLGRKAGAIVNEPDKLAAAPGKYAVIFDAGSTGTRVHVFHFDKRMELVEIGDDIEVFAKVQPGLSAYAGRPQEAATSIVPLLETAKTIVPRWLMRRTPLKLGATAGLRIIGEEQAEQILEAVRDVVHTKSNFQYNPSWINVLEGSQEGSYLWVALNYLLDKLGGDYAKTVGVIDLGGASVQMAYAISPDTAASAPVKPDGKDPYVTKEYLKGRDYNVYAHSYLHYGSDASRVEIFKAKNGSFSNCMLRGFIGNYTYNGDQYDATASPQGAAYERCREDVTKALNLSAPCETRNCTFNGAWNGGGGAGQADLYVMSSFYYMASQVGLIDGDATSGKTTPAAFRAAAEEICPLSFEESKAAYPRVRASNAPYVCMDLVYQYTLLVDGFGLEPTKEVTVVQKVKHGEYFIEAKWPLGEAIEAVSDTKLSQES
# Chain of Neurocan (Homo sapiens), O14594 (O14594 other isoform, or with tags, fused parts or gaps): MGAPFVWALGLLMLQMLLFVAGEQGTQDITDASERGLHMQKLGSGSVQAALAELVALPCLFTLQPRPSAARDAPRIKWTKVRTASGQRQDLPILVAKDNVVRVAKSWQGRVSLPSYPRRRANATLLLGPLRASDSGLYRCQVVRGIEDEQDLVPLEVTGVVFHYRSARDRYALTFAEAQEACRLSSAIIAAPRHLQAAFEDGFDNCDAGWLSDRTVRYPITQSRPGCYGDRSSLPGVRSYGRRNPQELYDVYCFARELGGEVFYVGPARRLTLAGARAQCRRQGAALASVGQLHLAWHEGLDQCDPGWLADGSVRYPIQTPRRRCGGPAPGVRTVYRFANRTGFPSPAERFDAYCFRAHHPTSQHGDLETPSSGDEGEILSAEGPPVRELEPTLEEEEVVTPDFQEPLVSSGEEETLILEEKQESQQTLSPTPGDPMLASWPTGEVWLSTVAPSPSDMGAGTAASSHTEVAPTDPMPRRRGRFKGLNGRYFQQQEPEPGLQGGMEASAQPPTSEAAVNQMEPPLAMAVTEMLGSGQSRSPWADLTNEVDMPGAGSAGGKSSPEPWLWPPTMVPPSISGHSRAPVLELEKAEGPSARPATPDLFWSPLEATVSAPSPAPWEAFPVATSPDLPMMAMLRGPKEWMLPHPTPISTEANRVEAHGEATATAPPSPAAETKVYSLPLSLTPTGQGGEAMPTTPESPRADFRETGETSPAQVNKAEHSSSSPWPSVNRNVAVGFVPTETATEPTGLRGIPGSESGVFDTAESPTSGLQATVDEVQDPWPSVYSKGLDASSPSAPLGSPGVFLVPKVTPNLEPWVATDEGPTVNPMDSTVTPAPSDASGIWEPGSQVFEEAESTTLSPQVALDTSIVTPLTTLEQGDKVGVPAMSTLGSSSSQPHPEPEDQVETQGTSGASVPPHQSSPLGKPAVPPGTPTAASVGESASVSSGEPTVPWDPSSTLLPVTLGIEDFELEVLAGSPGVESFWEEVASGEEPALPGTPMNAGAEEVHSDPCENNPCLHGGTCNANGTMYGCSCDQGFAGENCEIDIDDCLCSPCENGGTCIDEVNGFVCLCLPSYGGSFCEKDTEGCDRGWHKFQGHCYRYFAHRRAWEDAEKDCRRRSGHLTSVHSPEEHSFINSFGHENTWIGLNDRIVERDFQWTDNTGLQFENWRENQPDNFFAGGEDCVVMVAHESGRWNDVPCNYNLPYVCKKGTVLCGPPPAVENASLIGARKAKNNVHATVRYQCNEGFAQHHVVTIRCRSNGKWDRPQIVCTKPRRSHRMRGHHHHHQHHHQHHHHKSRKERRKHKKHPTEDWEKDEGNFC
# Chain of Aggrecan (Rattus norvegicus), NP_071526 (chain, as listed by the source): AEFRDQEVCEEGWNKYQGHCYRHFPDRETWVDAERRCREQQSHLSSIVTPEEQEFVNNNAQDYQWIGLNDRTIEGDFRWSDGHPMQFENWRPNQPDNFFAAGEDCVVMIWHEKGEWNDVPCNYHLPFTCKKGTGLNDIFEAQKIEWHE
# Chain of wLAT-1A (Homo sapiens), Q01650 (Q01650 whole entry): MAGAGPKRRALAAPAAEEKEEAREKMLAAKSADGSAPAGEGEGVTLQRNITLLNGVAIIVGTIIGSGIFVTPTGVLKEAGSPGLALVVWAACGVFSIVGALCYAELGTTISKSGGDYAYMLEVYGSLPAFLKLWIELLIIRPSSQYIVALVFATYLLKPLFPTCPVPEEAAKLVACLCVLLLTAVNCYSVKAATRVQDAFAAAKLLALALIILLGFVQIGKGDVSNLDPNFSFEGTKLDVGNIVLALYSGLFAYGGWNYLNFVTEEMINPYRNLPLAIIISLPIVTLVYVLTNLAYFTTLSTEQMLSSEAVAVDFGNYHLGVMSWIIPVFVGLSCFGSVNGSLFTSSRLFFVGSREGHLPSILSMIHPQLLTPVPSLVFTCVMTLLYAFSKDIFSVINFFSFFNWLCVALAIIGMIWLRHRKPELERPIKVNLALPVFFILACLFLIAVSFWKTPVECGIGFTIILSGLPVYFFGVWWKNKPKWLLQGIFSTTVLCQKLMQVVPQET
# Chain of CHI3L1 (Homo sapiens), P36222 (P36222 whole entry): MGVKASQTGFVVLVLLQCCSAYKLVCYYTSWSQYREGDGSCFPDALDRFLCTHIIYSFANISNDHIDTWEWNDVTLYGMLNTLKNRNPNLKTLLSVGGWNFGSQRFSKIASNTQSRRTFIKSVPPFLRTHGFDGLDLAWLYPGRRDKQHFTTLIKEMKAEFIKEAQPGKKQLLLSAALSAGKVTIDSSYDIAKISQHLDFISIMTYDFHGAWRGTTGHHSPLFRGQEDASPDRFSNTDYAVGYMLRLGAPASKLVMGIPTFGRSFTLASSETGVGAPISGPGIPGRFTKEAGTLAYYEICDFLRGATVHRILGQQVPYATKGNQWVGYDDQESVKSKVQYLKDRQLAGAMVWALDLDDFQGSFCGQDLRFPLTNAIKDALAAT
substance,measurement,setting,value
"PILRb (Mus musculus), Q2YSF2",glycan array binding signal (z-score),[1],2.37
same,glycan array binding signal (z-score),[2],0.151
same,glycan array binding signal (z-score),[3],11.4
same,glycan array binding signal (z-score),[4],-0.137
"Neurocan (Homo sapiens), O14594",glycan array binding signal (z-score),[2],2.6
"PILRa (Mus musculus), Q2YSF3",glycan array binding signal (z-score),[5],-0.134
same,glycan array binding signal (z-score),[6],1.82
same,glycan array binding signal (z-score),[3],1.77
same,glycan array binding signal (z-score),[7],-0.185
6RG (Lolium perenne),glycan array binding signal (z-score),[6],-0.204
same,glycan array binding signal (z-score),Fuc(a1-2)Gal,-0.033
"Siglec-8 (Homo sapiens), Q9NYZ4",glycan array binding signal (z-score),[8],-0.157
same,glycan array binding signal (z-score),[9],0.008
same,glycan array binding signal (z-score),[10]; mutation: R125K,-0.235
same,glycan array binding signal (z-score),[11]; mutation: R125K,2.31
same,glycan array binding signal (z-score),[4],0.008
same,glycan array binding signal (z-score),[12],-0.066
MpAFP RI GFP (Marinomonas primoryensis),glycan array binding signal (z-score),[9],-0.023
same,glycan array binding signal (z-score),[11],-0.23
"6RG (Lolium perenne), B9U140",glycan array binding signal (z-score),[10],0.291
"Regenerating Gene IV (Homo sapiens), Q9BYZ8",glycan array binding signal (z-score),[10],3.23
same,glycan array binding signal (z-score),Fuc(a1-2)Gal,0.024
"wLAT-1A (Homo sapiens), Q01650",glycan array binding signal (z-score),[13],-0.807
"SRLC (Mus musculus), Q8VIF6",glycan array binding signal (z-score),[13],-0.208
same,glycan array binding signal (z-score),Fuc(a1-2)[Gal(a1-3)]Gal,-0.233
Avaren (Actinomycete K97),glycan array binding signal (z-score),Fuc(a1-2)Gal6S(b1-4)Glc,-0.124
same,glycan array binding signal (z-score),[14],-0.036
"CHI3L1 (Homo sapiens), P36222",glycan array binding signal (z-score),[15],-0.116
"Aggrecan (Rattus norvegicus), NP_071526",glycan array binding signal (z-score),Fuc(a1-2)[Gal(a1-3)]Gal,-0.088
